The full ranking holds about 110,000 compounds; the median of “z-score” is about -0.1, and the highest 2% start at about 2. The sample holds the highest values, similar compounds and a random draw of the others, so the mix is not that of the screen. Activity calls are given as the source filed them.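 The calls were made as follows: active = z-score in the third read window above 3 or below -3; inactive = the rest.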
Biological target: Metabotropic glutamate receptor 8 (Rattus norvegicus) (UniProt P70579)
Sequence (P70579 whole entry, looked up): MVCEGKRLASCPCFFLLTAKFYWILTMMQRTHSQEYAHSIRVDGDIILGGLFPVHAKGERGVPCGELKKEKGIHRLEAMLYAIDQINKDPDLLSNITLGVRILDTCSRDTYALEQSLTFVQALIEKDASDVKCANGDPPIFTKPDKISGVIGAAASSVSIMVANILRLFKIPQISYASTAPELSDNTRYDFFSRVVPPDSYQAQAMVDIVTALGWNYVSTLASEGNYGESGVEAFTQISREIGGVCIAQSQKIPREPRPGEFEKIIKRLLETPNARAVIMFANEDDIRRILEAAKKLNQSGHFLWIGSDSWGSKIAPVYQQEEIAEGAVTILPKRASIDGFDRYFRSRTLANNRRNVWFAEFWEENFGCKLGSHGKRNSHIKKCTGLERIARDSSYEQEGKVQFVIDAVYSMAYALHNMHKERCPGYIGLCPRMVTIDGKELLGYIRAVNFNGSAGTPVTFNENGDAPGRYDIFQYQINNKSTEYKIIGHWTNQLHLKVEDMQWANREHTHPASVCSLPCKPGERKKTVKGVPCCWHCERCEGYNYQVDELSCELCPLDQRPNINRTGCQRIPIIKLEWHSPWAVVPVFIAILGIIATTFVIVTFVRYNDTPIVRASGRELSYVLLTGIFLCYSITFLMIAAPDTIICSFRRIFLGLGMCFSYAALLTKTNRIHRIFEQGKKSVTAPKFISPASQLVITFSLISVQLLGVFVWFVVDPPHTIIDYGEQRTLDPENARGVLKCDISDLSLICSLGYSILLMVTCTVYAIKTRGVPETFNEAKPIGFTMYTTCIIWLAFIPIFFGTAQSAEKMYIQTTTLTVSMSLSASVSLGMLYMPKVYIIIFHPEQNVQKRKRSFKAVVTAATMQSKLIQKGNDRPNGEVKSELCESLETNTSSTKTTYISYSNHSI
Assay: mGluR8 Gi/Go-coupled signaling modulation – cell-based, rat, thallium flux, HTS, primary screen (AID 488969)
Conditions: HEK293 rat mGluR8, GIRK (G protein-gated inwardly rectifying potassium channel) thallium flux, FluoZin2; at 10 µM; stronger effect = higher value; submaximal glutamate (EC20) added with thallium

Structure (SMILES) | z-score
S=C1NCCOCCOCCOCCN1 | -0.259
COc1ccc(S(=O)(=O)n2ccc(C)n2)cc1C | -0.988
O=c1c2ccccc2c(-c2ccccc2)nn1Cc1ccc(Cl)cc1 | -0.152
COc1cccc(CNS(=O)(=O)c2cc(Br)cc3c2N(C(C)=O)C(C)C3)c1 (centres undefined) | 0.241
Cc1ccc(-c2nnn(CC(=O)NC3CCN(Cc4ccccc4)CC3)n2)cc1 | 0.381
COc1ccc(C(=O)COC(=O)CNC(=O)c2cc(OC)cc(OC)c2)cc1 | -0.208
Cc1cccc(NC(=S)N2CCC(C(=O)c3ccc(F)cc3)CC2)c1C | 5.76 (active)
CCc1ccc(OCC(=O)NC(NC(=S)Nc2ccccc2OC)C(Cl)(Cl)Cl)cc1 (centres undefined) | -0.163
S=C(Nc1ccc(Cl)cc1Cl)Nc1ccccc1Oc1ccccc1 | 4.54 (active)
O=C(c1ccc(-c2ccccc2)cc1)N1CCN(c2ncccn2)CC1 | 3.97 (active)
CN(C)CCNc1ncnc2c1cnn2-c1ccc(Cl)cc1 | 3.51 (active)
COCCCNCCCCOc1cccc(Br)c1 | 0.266
CCCCCn1c(=N)n(CC(O)COc2ccccc2OC)c2ccccc21 (centres undefined) | -1.11
CN1C(=S)SC(/[N+]([O-])=C\c2cccs2)C1(C)C (centres undefined) | -0.0661
COc1ccc2occ(C(C)=O)c2c1 | -1.2
COc1ccc(CNC(=O)CCSCc2ccccc2Cl)c(OC)c1 | -0.407
COc1cccc(Nc2nc(NCCO)c3ccccc3n2)c1 | -0.496
O=C(NC(=S)Nc1ccccc1N1CCCC1)c1ccc(-c2cccc([N+](=O)[O-])c2)o1 | 5.71 (active)
Cc1cc(C)n(-c2nc3ccccc3nc2NCCc2ccccc2)n1 | -0.16
CN(C)c1ccc(C2NCC(CCl)O2)cc1 (centres undefined) | -0.159
N#C/C(=C\c1cccs1)C(=O)NCc1cccnc1 | -0.112
NS(=O)(=O)c1ccc(CCNC(=O)CNC(=O)C2CCCCC2)cc1 | -0.063
O=C1c2ccccc2C(=O)N1CCn1c(=O)oc2ccccc21 | 1.56
CCCN(CCC)CCNC(=O)CS(=O)Cc1nc(-c2ccc(C)cc2)oc1C (centres undefined) | 1.19
Cc1ccc(OCC(=O)Nc2cc(S(=O)(=O)N3CCCCC3)ccc2C)c([N+](=O)[O-])n1 | -0.377

Structure (SMILES) | z-score
COc1ccc(N(C(=O)c2cnsn2)C(C(=O)NC2CCCCC2)c2ccncc2)cc1 (centres undefined) | 0.0313
CCOC(=O)c1nn(-c2ccc(C)c(C)c2)c(=O)c2c(N)scc12 | -0.137
CC(Sc1ccccn1)C(=O)Nc1ccccc1 (centres undefined) | -0.408
CC(C)NC(=S)N/N=C/c1cc(Br)ccc1O | 6.43 (active)
CSCCNC(=O)c1ccc(C(C)(C)C)cc1 | -0.121
CC1(C)CC(=O)C2=C(C1)OC(N)=C(C#N)C21C(=O)N(CN2CCOCC2)c2ccccc21 (centres undefined) | -0.00502
CC(=O)c1ccc(OCCCC(=O)Nc2ccc(C)c(S(=O)(=O)N(C)C)c2)cc1 | 0.136
O=C(c1cc(Cl)ccc1[N+](=O)[O-])n1cnc2ccccc21 | -0.721
O=c1c2ccc(Cl)cc2[nH]c(=S)n1CCC1=CCCCC1 | 5.05 (active)
FC(F)Oc1ccc(NC(=S)NCc2ccccc2)cc1 | 1.51
CC(C)NC(=O)CCCn1c(=S)[nH]c2cc3c(cc2c1=O)OCO3 | 0.566
O=C(NCCCc1ccccc1)Nc1cccc(Cl)c1 | 2.01
Cc1ccc(Cn2c(SCC(=O)N3CC(=O)Nc4ccccc43)nc3ccccc3c2=O)cc1 | 1.31
O=C(Oc1ccc(-c2nnco2)cc1)N(c1ccccc1)c1ccccc1 | 0.519
CCCOC(=O)C1[C@H]2C(=O)N(C(C)c3ccc(OC)cc3)C[C@]23C=C[C@H]1O3 (some centres undefined) | 0.656
O=C(C1CC(c2ccc(F)cc2)=NO1)N1CCCCC1 (centres undefined) | -0.0299
COc1ccc2c(c1)NC1(O)c3ccccc3C(=O)C21O (centres undefined) | 0.297
CC1CC1C(=O)NCCc1ccc(Cl)cc1 (centres undefined) | 1.05
COc1cc2c(cc1NC(=O)Nc1ccc(C)cc1)oc1ccccc12 | -0.398
COc1cc(NC(=S)Nc2cccc(Cl)c2Cl)c(OC)cc1Cl | 0.605
N#Cc1c2n(c(=S)n(-c3ccccn3)c1=O)CCCCC2 | -0.927
COc1cccc(CNC(=O)Cn2cc3c(n2)CCCCC3)c1 | -0.00462
CC(=O)N1C(=O)c2cccc3cccc(c23)C(=O)N1C(C)=O | 0.73
CCCn1c(SCC(=O)NC2CCCCC2C)n[nH]c1=O (centres undefined) | 0.79
CCN1CCCC1CNC(=O)c1ccc(N2CCCC2=O)cc1 (centres undefined) | 1.38

Structure (SMILES) | z-score
CC1CCc2nn(CC(=O)N3CCc4ccccc43)cc2C1 (centres undefined) | 0.16
O=C(NCc1cccs1)c1nc2c(nnn2Cc2ccc(F)cc2)c(=O)[nH]1 | -1
Cc1ccc(C(C(=O)NCC2CCCO2)N(Cc2ccccc2F)C(=O)Cn2nnc(-c3cccs3)n2)cc1 (centres undefined) | -0.157
COc1cc(CN2CCN(c3cccc(Cl)c3)CC2)cc(OC)c1OC | -0.348
O=C(Nc1cc(Cl)cc(Cl)c1)C1CCC(=O)N1Cc1ccccc1Cl (centres undefined) | -0.359
NC(=O)CSc1nc2c(sc3ccccc32)c(=O)n1CCCN1CCOCC1 | 0.869
Cc1cccc2sc(NC(=O)C3CCN(S(=O)(=O)c4cc([N+](=O)[O-])ccc4Cl)CC3)nc12 | 0.0365
Cc1c(C(=O)OCC(=O)N2CC(C)OC(C)C2)oc2ccc(Br)cc12 (centres undefined) | -0.32
COc1ccc(C(=O)NC(=S)NCCO)cc1Br | 4.72 (active)
Cc1cc2cc(C(c3nnnn3C(C)(C)C)N(Cc3ccco3)CC3CCCO3)c(=O)[nH]c2cc1C (centres undefined) | -0.208
Cc1cc(NC(=O)c2ccc(N3C(=O)CCC3=O)cc2)no1 | 0.412
CCOc1ccc(-n2nnnc2-c2nc3ccccc3s2)cc1 | -0.319
Cc1ccc(-c2ccc(C(=O)O)[nH]2)cc1 | 2.4
S=C(NCc1ccccc1)NCc1ccccc1 | 0.346
O=C(CCCCCNc1nc(=S)[nH]c2ccccc12)NCCc1ccccc1 | 0.302
Cc1cc(/C([O-])=C(/C(=S)Nc2ccc(F)cc2)[n+]2ccccc2)c(C)n1-c1ccc(F)cc1 | -0.454
CCC(C)NC(=O)CN1C(=O)CC(C)(C)S(=O)(=O)c2ccccc21 (centres undefined) | 4.26 (active)
CC(C)c1ccc(-c2c(C#N)c(N)nc(SCC(=O)N3CCCCC3)c2C#N)cc1 | -0.019
CCc1ccc(/C=C\C(=O)N2CCc3ccccc3C2)cc1 | -0.105
N=C1S/C(=C\c2cn[nH]c2-c2ccc(F)cc2)C(=O)N1c1ccccc1F | 0.348
C=CCCCCCCCCc1nc(=S)[nH][nH]1 | 9.76 (active)
CN(C)CCNC(=O)c1cc2c(s1)-c1ccccc1OC2 | 3.28 (active)
CCCNC(=O)C(=O)Nc1ccc(N(C)C)cc1 | -0.0526
COC(=O)COn1c(SC(C)C)nc2ccccc2c1=O | 2.57
